Assay results from PubChem BioAssay (NCATS).
Several values for one entry are separate records, joined by “and”; a condition that tells them apart may be missing. Identical values can stand only once. Results filed as inconclusive are left out. Activity calls are given as the source filed them. Unless noted, the call rests on the fitted dose curve; in most records, active means well fitted curve in the direction sought with a large enough effect; inconclusive means small, poorly fitted or top-dose-only effect, or another doubt; inactive means no such curve, though single readings can be large; an effect the other way counts as inactive or inconclusive.

What was measured:
[1] = Cell Viability - BJ (AID 421; calls by dose curve;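 further: potency means the concentration at half of the fitted maximal effect; cells exposed to compound for 40 hours at 37 °C before readout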); details: BJ fibroblast viability, qHTS
Outline: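 Luminescent ATP signal (CellTiter-Glo, 20 min at room temperature) served as the read-out of viable BJ cells after 40 hours of compound treatment. Responses were scaled between DMSO and 100 uM tamoxifen, and AC50 values were obtained by Hill modeling.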

[2] = Cell Viability - Jurkat (AID 426;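 active means dose-dependent loss of cell ATP signal giving a full or clear fitted curve, ranked by lower potency value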;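 further: potency means the concentration at half of the fitted maximal effect; cells exposed to compound for 40 hours at 37 °C before ATP read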); details: qHTS
Outline: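 Luminescent ATP read-out (CellTiter-Glo, 20 min at room temperature) after 40 hr compound exposure at 37 °C of Jurkat E6-1 cells, 5000/well. Decreased ATP taken as cytotoxicity; AC50 from standard Hill equation.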

[3] = Cell Viability - Hek293 (AID 427;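 active means compounds whose dose-response curve shows a full or clear partial loss of cell viability, called from curve shape rather than a numeric limit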;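 further: potency means the concentration at half of the fitted maximal effect; cells exposed to compound for 40 hours at 37 °C before reading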); details: qHTS
Outline: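 Luminescent ATP read-out (CellTiter-Glo, 20 min RT) after 40 hr compound exposure at 37 °C in complete medium. Signal normalized to DMSO (basal) and 100 uM tamoxifen (100% inhibition); concentration-response fitted with the standard Hill equation to give AC50.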

[4] = Cell Viability - MRC5 (AID 434; calls by dose curve;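 further: potency means the concentration at half of the fitted maximal effect; cells exposed to compound for 40 hours at 37 °C; potency reflects cytotoxicity seen as loss of intracellular ATP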); details: MRC5 lung fibroblast viability, qHTS
Outline: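 ATP luminescence read-out (CellTiter-Glo, 20 min RT) after 40 hr, 37 °C compound exposure of 1500 MRC5 cells/well. Data normalized to DMSO (basal) and 100 uM tamoxifen (100% inhibition); AC50 from standard Hill equation.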

[5] = Cell Viability - Mesenchymal (AID 546); details: mesenchymal cells viability, qHTS; series mostly up to 91.7 µM;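 further: cells exposed to compound for 40 hours before reading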
Outline: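 Human renal mesenchymal cells (glomerulus-derived), 1000 cells/well, 5 hr 37 °C pre-incubation; compound 40 hr, 37 °C; CellTiter-Glo, 20 min RT; luminescence; AC50 via Hill equation.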

[6] = Cellular Toxicity (caspase-3) SHSY5Y (AID 657); details: SH-SY5Y caspase-3 activation, DMSO zero, 10 µM staurosporine = 100%; series mostly up to 91.7 µM;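 further: cells exposed to compound for 16 hours at 37 °C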
Outline: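 qHTS, SH-SY5Y, 1500 cells/well, 5 h pre-incubation 37 °C; compound 16 h 37 °C; Caspase-Glo 3/7 1 h RT; luminescence. Norm.: DMSO = 0, 10 uM staurosporine = 100%. Hill fit → AC50.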

[7] = Cellular Toxicity (caspase-3) MRC-5 (AID 659); details: MRC-5 cells, luminescence, normalized: DMSO 0%, 10 µM staurosporine 100%; series mostly up to 91.7 µM
Outline: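 MRC-5 fibroblasts, 1500/well; 16 h cpd, 37 °C; Caspase-Glo 3/7, 1 h RT; lumi read. Norm: DMSO = 0%, 10 uM staurosporine = 100%. Hill-fit AC50 from qHTS conc-response.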

[8] = Cellular Toxicity (caspase-3) Mesangial (AID 660); details: mesangial cells, normalized: DMSO 0%, 100 µM tamoxifen 100%; series mostly up to 91.7 µM;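 further: combined caspase 3 and 7 activity read by Caspase-Glo luminescence; cells exposed to compound for 16 h before the caspase read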
Outline: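 Luminescent Caspase-Glo 3/7 readout (aminoluciferin substrate cleavage, 20 min RT) after 16 h compound exposure at 37 °C of normal human mesangial cells. Signal increase normalized between DMSO basal and 100 uM tamoxifen; Hill-equation AC50.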

[9] = Cellular Toxicity (caspase-3) SK-N-SH (AID 661); details: SK-N-SH caspase-3 activation, qHTS; series mostly up to 91.7 µM;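 further: cells exposed to compound for 16 hours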
Outline: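 Luminescent Caspase-Glo 3/7 read-out after 16 hr compound exposure of SK-N-SH neuroblastoma cells at 37 °C. Signal increase normalized to DMSO (basal) and 10 uM staurosporine (100%); AC50 from Hill equation fits of qHTS concentration-response data.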

[10] = Cellular Toxicity (caspase-3) Hek293 (AID 664); details: HEK293 caspase-3 activation, DMSO = 0%, 100 µM tamoxifen = 100%; at 92.2 µM (top of the series);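 further: cells exposed to compound for 16 h at 37 °C before readout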
Outline: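 Luminescent Caspase-Glo 3/7 readout (aminoluciferin release) in HEK293 cells after 16 h compound treatment, 37 °C. Normalization: DMSO = basal, 100 uM tamoxifen = 100% stimulation. Concentration-response fitted with standard Hill equation for AC50.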

[11] = Cellular Toxicity (caspase-3) N2a (AID 665); details: N2a cells, luminescence, normalized: DMSO 0%, 10 µM staurosporine 100%; series mostly up to 92.2 µM;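 further: compound exposure lasted 16 h at 37 °C before readout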
Outline: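 Luminescent Caspase-Glo 3/7 readout in N2a mouse neuroblastoma cells after 16 h compound exposure at 37 °C. Signal scaled to DMSO (basal) and 10 uM staurosporine (100%). Concentration-response fitted with Hill equation for AC50.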

[12] = Cell Viability - LYMP1-002 - Assay at 16 hr (AID 948); details: LYMP1-002 lymphoblastoid cell viability; series mostly up to 92.2 µM;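 further: 0% = DMSO alone and full effect = 92 µM tetraoctylammonium bromide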
Outline: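 Seed 2500 LYMP1-002 cells per well in complete medium and hold 5 hr at 37 C. Add compound across a concentration series and incubate 16 hr at 37 C. Add CellTiter-Glo, wait 30 min at room temperature, read luminescence.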

[13] = MultiTox-Fluor Cytotoxicity Assay - LYMP1-003 - Dead Cells (AID 961); details: LYMP1-003 lymphoblastoid cells, dead-cell protease fluorescence; series mostly up to 92.2 µM;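 further: 0% = DMSO and 100% = tetraoctylammonium bromide; nearly all actives have a fitted effect of over 70% in size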
Outline: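 Human lymphoblastoid LYMP1-003 cells (2500/well) were treated with compounds for 16 hr at 37 C in complete medium. Dead-cell protease release was read by bis-AAF-R110 fluorescence (Ex/Em 485/520). AC50 came from Hill fits, normalized to DMSO and 15 uM tetraoctylammonium bromide.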

[14] = MultiTox-Fluor Cytotoxicity Assay - LYMP1-003 - Live Cells (AID 962); details: LYMP1-003 lymphoblastoid cells, MultiTox-Fluor live-cell protease fluorescence; series mostly up to 92.2 µM;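 further: cells exposed to compound for 16 hours at 37 °C; 0% = DMSO only and full loss = 92 µM tetraoctylammonium bromide; cytotoxic hits lower the live-cell protease signal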
Outline: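 Readout: live-cell fluorescence (Ex/Em=405/510) from GF-AFC cleavage after 60 min MultiTox-Fluor reagent at room temperature. Lymphoblastoid LYMP1-003 cells, 16 hr compound treatment, 37 C. Concentration-response fitted to standard Hill equation for AC50.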

[15] = Cell Viability - LYMP1-003 - Assay at 24 hr (AID 963); details: LYMP1-003 lymphoblastoid cell viability; series mostly up to 92.2 µM;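 further: plate controls were DMSO only for no effect and tetraoctylammonium bromide positive control for full effect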
Outline: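 CellTiter-Glo luminescence (intracellular ATP) read after 24 hr, 37 C compound exposure of 2500 LYMP1-003 human lymphoblastoid cells/well in complete medium; qHTS concentration series; AC50 via standard Hill equation.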

[16] = Cell Viability - LYMP2-008 (AID 980); details: LYMP2-008 lymphoblastoid cell viability, qHTS; series mostly up to 92.2 µM;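 further: cells exposed to compound for 24 h at 37 °C; on the % scale 0 is the no-effect control and ±100 the full control effect; nearly all actives have a fitted effect of over 60% in size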
Outline: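 Luminescent ATP read-out (CellTiter-Glo, 30 min RT) after 24 hr compound exposure at 37 C of human lymphoblastoid cells in complete medium. Decrease in ATP taken as cytotoxicity; AC50 derived by standard Hill fit of qHTS concentration-response data.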

[17] = qHTS Assay for Identification of Small Molecule Inducers of Hypoxia Response (AID 2120; active means well fitted curve in the direction sought with a large enough effect in the signal ratio, with a control signal flat, not every such curve was filed as active; the % refers to the signal ratio; further: 0% is about no effect); details: hypoxia response reporter cells, beta-lactamase ratio readout; series mostly up to 104 µM
Outline: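 Read-out: CCF4 FRET emission ratio 460nm/530nm (excitation 405nm), converted to %Activity, with AC50 fitted across a compound titration. ME-180 cells carried an HRE-driven beta-lactamase reporter; compound exposure 17 h, 37 degrees C.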

[18] = biological target: Peroxisome proliferator-activated receptor alpha (Homo sapiens) (UniProt Q07869); assay: qHTS assay for small molecule agonists of the peroxisome proliferator-activated receptor alpha (PPARalpha) signaling pathway (AID 651778); details: PathHunter PPARalpha complementation, chemiluminescence, 6 h; active compounds read high; further: % of control where 0% means no effect
Outline: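 Enzyme-fragment complementation assay in which ligand-bound PPARalpha translocates and forms an active enzyme that generates chemiluminescence. Cells were plated overnight, exposed to compound for 6 hr at 37 C, and then given detection reagent for 60 min at room temperature.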

[19] = qHTS assay for small molecule agonists of the antioxidant response element (ARE) signaling pathway measured by Nrf2-dependant transcriptional activity - cell viability counter screen (AID 720653; active means well fitted curve in the direction sought with a large enough effect in the repeat runs; an effect the other way counts as inactive or inconclusive; further: on the % scale 0 is the no-effect control and ±100 the full control effect); details: ARE-bla HepG2 viability, CellTiter-Glo ATP luminescence, 16 h; active compounds read low
Outline: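 ARE-bla HepG2 cells treated with compounds for 16 h at 37C; this counter screen measures viability as intracellular ATP by CellTiter-Glo luminescence after 30 min at room temperature.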

[20] = qHTS assay for cell viability of the p53RE-bla HCT-116 cell line (AID 743292); details: p53RE-bla HCT-116 viability, ATP luminescence, 16 h; series mostly up to 95 µM; further: on the % scale 0 is the no-effect control and ±100 the full control effect; nearly all actives have a fitted effect of over 55% in size
Outline: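 Intracellular ATP of p53RE-bla HCT-116 cells measured by luciferase luminescence following 16 h compound incubation at 37 C; DMSO-only wells served as vehicle controls.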

Sequence of Peroxisome proliferator-activated receptor alpha (Homo sapiens) (Q07869 whole entry, looked up, the tested form may be a part): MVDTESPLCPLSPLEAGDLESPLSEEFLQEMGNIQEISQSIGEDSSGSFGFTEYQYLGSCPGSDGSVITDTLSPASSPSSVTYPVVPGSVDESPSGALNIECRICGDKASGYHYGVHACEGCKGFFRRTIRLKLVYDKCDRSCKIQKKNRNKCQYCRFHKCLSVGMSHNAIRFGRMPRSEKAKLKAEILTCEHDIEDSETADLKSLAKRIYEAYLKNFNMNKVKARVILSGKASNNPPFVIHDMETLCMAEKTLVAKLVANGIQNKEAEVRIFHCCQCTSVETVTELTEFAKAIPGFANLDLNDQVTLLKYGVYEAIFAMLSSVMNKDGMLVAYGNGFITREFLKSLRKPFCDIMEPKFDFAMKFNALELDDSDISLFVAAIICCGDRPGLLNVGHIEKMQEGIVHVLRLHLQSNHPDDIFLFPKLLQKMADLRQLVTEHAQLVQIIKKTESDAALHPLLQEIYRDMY

CC(C)Br
inactive: Potency [1] > 92 µM | Potency [2] > 92 µM | Potency [3] > 92 µM | Potency [4] > 92 µM | Potency [5] | outcome [6] | outcome [7] | outcome [8] | Potency [9] | caspase-3 activation [10] -2.59% | outcome [11] | outcome [12] | Potency [13] | outcome [14] | outcome [15] | Potency [16] | Potency [17] | max response [18] -8.27% | max response [19] -6.22% | Potency [20]

Cc1ccc2c(C)cccc2c1
inactive: Potency [1] > 92 µM | Potency [2] > 92 µM | Potency [3] > 92 µM | Potency [4] > 92 µM | Potency [5] | outcome [6] | outcome [7] | outcome [8] | Potency [9] | caspase-3 activation [10] -1.38% | outcome [11] | outcome [12] | Potency [13] | outcome [14] | outcome [15] | Potency [16] | Potency [17] | max response [18] 3.14% | max response [19] -2.91% | Potency [20]

COc1c(C(C)(C)C)cc([N+](=O)[O-])c(C)c1[N+](=O)[O-]
inactive: Potency [1] > 92 µM | Potency [2] > 92 µM | Potency [3] > 92 µM | Potency [4] > 92 µM | Potency [5] | outcome [6] | outcome [7] | outcome [8] | Potency [9] | caspase-3 activation [10] 1.65% | outcome [11] | outcome [12] | Potency [13] | outcome [14] | outcome [15] | Potency [16] | Potency [17] | max response [18] 1.79% | max response [19] 4.77% | Potency [20]

Nc1ccc(-c2ccccc2)cc1
inactive: Potency [1] > 92 µM | Potency [2] > 92 µM | Potency [3] > 92 µM | Potency [4] > 92 µM | Potency [5] | outcome [6] | outcome [7] | outcome [8] | Potency [9] | caspase-3 activation [10] 1.62% | outcome [11] | outcome [12] | Potency [13] | outcome [14] | outcome [15] | Potency [16] | Potency [17] | max response [18] -0.418% | max response [19] 5.56% | Potency [20]

CCCN(CCC)c1c([N+](=O)[O-])cc(C(F)(F)F)cc1[N+](=O)[O-]
inactive: Potency [1] > 92 µM | Potency [2] > 92 µM | Potency [3] > 92 µM | Potency [4] > 92 µM | Potency [5] | outcome [6] | outcome [7] | outcome [8] | Potency [9] | caspase-3 activation [10] 3.06% | outcome [11] | outcome [12] | Potency [13] | outcome [14] | outcome [15] | Potency [16] | Potency [17] | max response [18] 2.49% and -0.599% | max response [19] -5.66% and -9.4% | Potency [20]

Clc1ccc(C(Cl)(Cl)Cl)c(Cl)c1
inactive: Potency [1] > 92 µM | Potency [2] > 92 µM | Potency [3] > 92 µM | Potency [4] > 92 µM | Potency [5] | outcome [6] | outcome [7] | outcome [8] | Potency [9] | caspase-3 activation [10] 0.186% | outcome [11] | outcome [12] | Potency [13] | outcome [14] | outcome [15] | Potency [16] | Potency [17] | max response [18] -0.345% | max response [19] -1.74% | Potency [20]
